# Source: PubChem BioAssay
# Pf growth 96h = P. falciparum growth inhibition at 96 hour, primary screen for plastid delayed-death inhibitors; P. falciparum luciferase reporter growth, 96 h; Potency, µM (titrated, usually from 28.7 µM), without a hit: at the top dose activity change, negative = inhibition, hits mostly inhibitors; 320,000 tested, 6.9% active; also: potency is read from the fitted curve at half-maximal effect; % is scaled to controls: 0 for no effect and ±100 for the full control effect
#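 Infected RBCs, 2% Hct / 0.05% parasitemia final; luciferase-reporter P. falciparum; cpd 96 h, 37 C, 5% CO2; luciferase detection reagent; luminescence.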
# Pf growth 48h = inhibits P. falciparum growth in the first generation, 48 h; Potency, µM (series often up to 28.7 µM), without a hit: top-dose activity change, negative = inhibition, usual class: inhibitors; 310,000 tested, 5.9% active; P. falciparum luciferase growth in erythrocytes, 48 h; also: potency is read from the fitted curve at half-maximal effect; % is scaled to controls: 0 for no effect and ±100 for the full control effect
#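 In quantitative HTS format, infected erythrocytes bearing luciferase-reporter parasites were treated for a single generation at 37 C. Luminescence after adding detection reagent served as the growth measure.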
# SARS PLpro yeast = SARS-CoV PLP inhibition in yeast. S. cerevisiae expressing SARS-CoV PLpro, growth rescue. Potency, µM (top dose mostly 32.9 µM), for inactives: at the highest dose activity, positive = growth rescue, usual class: activators. 330,000 tested, 0.19% active; calls by dose curve; also: potency is read from the fitted curve at half-maximal effect; 0% is about no effect; nearly all actives have a fitted effect of over 55% in size
# Sm TGR inh = S. mansoni TGR enzyme inhibition | Q962Y6 | purified TGR, DTNB reduction, TNB absorbance 405 nm | Potency, µM (highest dose often 114 µM), for inactives: top-dose activity change, negative = inhibition, hits mostly inhibitors | 360,000 tested, 3% active | AID 485364; also: potency is read from the fitted curve at half-maximal effect; % is scaled to controls: 0 for no effect and ±100 for the full control effect; nearly all actives have a fitted effect of over 60% in size
#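 TGR 20 nM + NADPH 100 uM (dispensed conc.), cpd preinc 15 min RT; start with NADPH (500 uM addition) then DTNB (15 mM addition). Kinetic TNB absorbance, 405 nm filter. Four-parameter Hill fit across titration.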
# AmpC detergent = AmpC beta-lactamase inhibition with detergent present. AID 485294. P00811. Potency, µM (titrated, usually from 114 µM), for the others: at the highest dose activity change, negative = inhibition, usual class: inhibitors. AmpC hydrolysis of nitrocefin, absorbance 480 nm, 0.01% Triton. 370,000 tested, 0.041% active;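 also: potency is read from the fitted curve at half-maximal effect; 0% = no-compound wells and -100% = no-enzyme wells; nearly all actives have a fitted effect of over 25% in size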
#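 AmpC (5.3 nM in the dispensed reagent) in 20 mM phosphate pH 7.0 with 0.01% (detergent screen) or 0.0001% Triton X-100 was preincubated with compounds for 15 min at room temperature. Nitrocefin was then added from an 800 uM solution, and hydrolysis was followed at 480 nm.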
# AmpC inh no detg = inhibitors of E. coli AmpC beta-lactamase without detergent. P00811. AmpC nitrocefin hydrolysis, absorbance 480 nm, 0.0001% Triton. Potency, µM (series often up to 57.1 µM), for inactives: at the top dose activity change, negative = inhibition, usual class: inhibitors. 330,000 tested, 0.52% active;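 also: potency is read from the fitted curve at half-maximal effect; plate controls were no compound for no effect and no enzyme for full effect; nearly all actives have a fitted effect of over 20% in size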
#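 20 mM phosphate pH 7.0 + 0.01% (detergent screen) or 0.0001% Triton X-100; 5.3 nM AmpC reagent; cpd preinc 15 min RT; nitrocefin (800 uM stock) to start; A480 q20 s × 4 min; Activity was normalised to no-enzyme and no-compound control wells.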
# CLK4 ADP-Glo = confirmation of inhibitors of human CDC-like kinase 4; recombinant Clk4, RS peptide, ADP-Glo luminescence; Potency, µM (top dose mostly 80 µM), for the others: at the highest dose activity, negative = inhibition, actives largely listed as inhibitors; shares compounds with Pf growth 48h; 65 tested, 80% active
# Target sequence (Q9HAZ1 whole entry, looked up): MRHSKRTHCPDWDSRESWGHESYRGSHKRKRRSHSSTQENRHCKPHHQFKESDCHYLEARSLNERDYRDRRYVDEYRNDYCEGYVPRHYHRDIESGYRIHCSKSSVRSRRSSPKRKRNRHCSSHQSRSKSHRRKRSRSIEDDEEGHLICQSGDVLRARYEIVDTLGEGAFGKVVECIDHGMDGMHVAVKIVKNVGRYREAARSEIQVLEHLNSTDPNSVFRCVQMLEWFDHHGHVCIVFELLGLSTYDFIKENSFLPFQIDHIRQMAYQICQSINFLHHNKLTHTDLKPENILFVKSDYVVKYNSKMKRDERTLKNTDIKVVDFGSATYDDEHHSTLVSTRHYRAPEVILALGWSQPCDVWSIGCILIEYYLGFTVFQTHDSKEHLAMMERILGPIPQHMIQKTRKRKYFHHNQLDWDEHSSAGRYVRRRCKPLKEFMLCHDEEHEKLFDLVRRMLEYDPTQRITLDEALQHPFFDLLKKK
# CLK4 ADP FP = CLK4 (human) inhibition, Transcreener FP confirmation; 65 tested, 70% active; Potency, µM (doses to about 80 µM), for the others: at the highest dose activity, negative = inhibition, hits mostly inhibitors; recombinant Clk4, ADP Transcreener FP, RS peptide; shares compounds with Pf growth 48h; AID 1983
# Active calls of the source: *; ? = inconclusive; nt = no result shown. Sampled rows, rich in hits. Any-hit rate of the full collection: about 12%. Unless noted, calls follow the shape of the dose curve; as a rule, active = well fitted curve in the direction sought with a large enough effect; inconclusive = small, poorly fitted or top-dose-only effect, or another doubt; inactive = no such curve, though single readings can be large; an effect the other way counts as inactive or inconclusive.
SMILES,Pf growth 96h,Pf growth 48h,SARS PLpro yeast,Sm TGR inh,AmpC detergent,AmpC inh no detg,CLK4 ADP-Glo,CLK4 ADP FP
COCCCNCCCCOc1ccc(Br)cc1Cl,?,?,-11%,-8%,-8%,9%,nt,nt
Clc1ccccc1-c1ccc2ncnc(NCc3ccc4c(c3)OCO4)c2c1,3.7µM*,8.3µM*,-7%,0%,?,-18%,?,-17%
Cc1ccc(NC(=O)C2CCN(C(=O)c3cnn(-c4ccccc4)c3-n3cccc3)CC2)cc1C,nt,nt,nt,8%,10%,nt,nt,nt
CN(Cc1ccco1)c1ncnc2ccc(-c3ccccc3Cl)cc12,?,9.3µM*,-4%,-7%,-4%,-10%,10µM*,16µM*
Cc1ccccc1C(O)c1ccccn1 (stereo not drawn),?,-11%,-4%,9%,?,-12%,nt,nt
CN(Cc1ccco1)c1ncnc2ccc(-c3ccoc3)cc12,?,?,7%,20µM*,-2%,4%,0.25µM*,0.32µM*
CCOC(=O)C1(CC2CCCCO2)CCN(C(=O)Nc2ccccc2CC)CC1 (stereo not drawn),35%,0%,-1%,-2%,7%,29%,nt,nt
Fc1cccc(CNc2ncnc3ccc(-c4ccc5c(c4)OCO5)cc23)c1,2.9µM*,4.1µM*,3%,-11%,-13%,-23%,0.14µM*,0.089µM*
Cc1cccc(N2CCN(C(=O)c3cccn3-c3nnc(N4CCCCC4)s3)CC2)c1C,nt,nt,nt,-1%,2%,nt,nt,nt
